Experimental data taken from PubChem BioAssay AID803 (The Scripps Research Institute Molecular Screening Center, 2007).
Out of some 140,000 compounds screened, about 680 (0.49%) were called active. Only a selection was taken, and actives are over-represented in it overall. A number with no mark means an inactive call. Cut-off read from the data, not from the text of the source: active = activation above about 5% (passing the limit was not always enough); inactive = the rest.

What follows are compounds tested against Galanin receptor type 2 (Homo sapiens) (UniProt O43603) (assay: GALR2 receptor agonists, primary screen, cell-based (AID 803;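 note: 0% = vehicle buffer wells and 100% = reference agonist at full effect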)). Conditions: GALR2-expressing cells, agonist activation read-out; stronger effect = higher value; concentration not given here.
Chain of Galanin receptor type 2 (Homo sapiens) (O43603 whole entry, looked up): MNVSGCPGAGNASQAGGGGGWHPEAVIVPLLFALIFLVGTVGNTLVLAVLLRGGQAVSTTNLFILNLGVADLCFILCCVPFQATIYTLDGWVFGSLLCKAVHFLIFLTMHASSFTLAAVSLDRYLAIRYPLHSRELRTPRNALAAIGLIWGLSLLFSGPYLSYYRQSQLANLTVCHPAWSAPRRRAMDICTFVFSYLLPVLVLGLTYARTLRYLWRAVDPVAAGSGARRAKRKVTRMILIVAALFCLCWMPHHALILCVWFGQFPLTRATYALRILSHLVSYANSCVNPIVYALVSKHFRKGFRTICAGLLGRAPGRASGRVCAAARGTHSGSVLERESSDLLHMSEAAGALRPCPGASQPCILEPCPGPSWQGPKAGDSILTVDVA

**Q.** For `Cc1ccc(-n2c(-c3ccc([N+](=O)[O-])cc3)nc3ccccc3c2=O)cc1`, which activation is on record?
**A.** -0.79%

**Q.** How did the activation turn out when `CCOC(=O)c1c(N)n(Cc2ccccc2)c2nc3ccccc3nc12` was run?
**A.** -0.61%

**Q.** How did the activation turn out when `CCOP(=O)(OCC)C(NC(=O)c1ccc(C)cc1)C(Cl)(Cl)Cl` (stereo not given) was run?
**A.** -0.73%

**Q.** Which activation does the source give for `CC(=O)c1c(C)n(C(C)C)c2ccc(O)cc12` here?
**A.** 0.6%

**Q.** `CCOC(=O)c1c(N)n(CCN2CCOCC2)c2nc3ccccc3nc12` was tested. Which activation did it give?
**A.** 1.16%

**Q.** `CN1CCN(C(=S)SCC(=O)Nc2ccc(Cl)cc2C(=O)c2ccccc2)CC1` was tested. Which activation did it give?
**A.** -0.06%

**Q.** `O=C1NC(=O)N(c2ccc(F)cc2)C(=O)/C1=C/c1ccc2c(c1)CCCN2Cc1ccccc1` was tested. Which activation did it give?
**A.** -0.69%

**Q.** How did the activation turn out when `COc1cc(Cn2c(N)c(C(=O)NCc3ccco3)c3nc4ccccc4nc32)cc(OC)c1OC` was run?
**A.** 25% (active)

**Q.** With `Cc1cccc(N2C(=O)NC(=O)/C(=C\c3cnn(-c4ccccc4)c3)C2=O)c1` as the compound, how does the activation read?
**A.** 34.2% (active)

**Q.** With `COc1c(O)ccc2c1-c1c3c(cc4c1C(C2)N(C)CC4)OCO3` (stereo not given) as the compound, how does the activation read?
**A.** -1.66%
